A selection: hits, their analogues and other compounds. The true share with any hit is near 3.3%.
NS1 function inh: influenza NS1 inhibition; Potency, µM (highest dose often 46.1 µM), inactives show at the highest dose activity, positive = more growth; hit rate 0.4% among 270,000; AID 2326; calls by dose curve; note: actives are rising curves; nearly all actives have a fitted effect of over 50% in size
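Growth recovery, yeast-based: influenza A NS1 expressed in S. cerevisiae causes slow growth, and suppressors are detected by OD600. The parent strain without NS1 is used as positive control.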
LmPK inhibitor: inhibitors of Leishmania mexicana pyruvate kinase. purified LmPK, Kinase-Glo ATP luminescence, 1 h. Potency, µM (doses to about 57.5 µM), for the others: at the highest dose activity change, negative = inhibition, usual class: inhibitors. hit rate 0.37% among 290,000. AID 1721; note: % is set by controls: 0 for no effect and ±100 for the full control effect
Target sequence (Q27686 whole entry, looked up): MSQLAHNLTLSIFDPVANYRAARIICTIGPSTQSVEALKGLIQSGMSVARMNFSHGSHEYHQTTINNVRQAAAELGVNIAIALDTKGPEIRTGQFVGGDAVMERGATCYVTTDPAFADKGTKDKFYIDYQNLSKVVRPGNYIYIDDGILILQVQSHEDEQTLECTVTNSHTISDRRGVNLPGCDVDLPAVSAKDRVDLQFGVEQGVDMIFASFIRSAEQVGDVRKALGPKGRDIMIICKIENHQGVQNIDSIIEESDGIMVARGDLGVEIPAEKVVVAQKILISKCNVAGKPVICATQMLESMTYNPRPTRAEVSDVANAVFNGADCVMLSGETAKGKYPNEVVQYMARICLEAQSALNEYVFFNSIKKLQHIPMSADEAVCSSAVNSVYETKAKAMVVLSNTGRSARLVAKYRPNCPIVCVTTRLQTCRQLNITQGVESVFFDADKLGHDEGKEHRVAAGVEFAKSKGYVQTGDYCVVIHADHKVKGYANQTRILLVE
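Purified LmPK (0.1 nM) converted ADP (0.1 mM) to ATP with PEP (0.5 mM) in imidazole buffer pH 7.2 with KCl and MgCl2, 1 h at room temperature. ATP was read by Kinase-Glo luminescence; data normalized to uninhibited and no-enzyme controls.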
Sm TGR inh: S. mansoni TGR enzyme inhibition; hit rate 3% among 360,000; Potency, µM (titrated, usually from 114 µM), for inactives: top-dose activity change, negative = inhibition, actives largely listed as inhibitors; purified TGR, DTNB reduction, TNB absorbance 405 nm; Q962Y6; AID 485364; note: % is set by controls: 0 for no effect and ±100 for the full control effect; nearly all actives have a fitted effect of over 60% in size
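TGR 20 nM + NADPH 100 uM (dispensed conc.), cpd preinc 15 min RT; start with NADPH (500 uM addition) then DTNB (15 mM addition). Kinetic TNB absorbance, 405 nm filter. Four-parameter Hill fit across titration.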
TbPYK inhibitor: blocks Trypanosoma brucei pyruvate kinase; Q57TT1; TbPYK enzyme, Kinase-Glo Plus ATP luminescence, 45 min; Potency, µM (doses to about 76.8 µM), for inactives: at the top dose activity, negative = inhibition, actives largely listed as inhibitors; hit rate 0.12% among 410,000; AID 624173; note: % is set by controls: 0 for no effect and ±100 for the full control effect; nearly all actives have a fitted effect of over 50% in size
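Activity of T. brucei pyruvate kinase was followed by Kinase-Glo Plus luminescence after the enzyme reacted 45 min at room temperature with 130 uM ADP (final) and substrate. Test compounds were added before ADP at multiple concentrations.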
RE007 growth inh: less growth of the S. pombe RE007 Vpr strain; Potency, µM (doses to about 92.2 µM), for the others: at the top dose activity change, negative = less growth, usual class: inhibitors; AID 651644; S. pombe RE007 Vpr strain, BacTiter-Glo ATP luminescence, 24 h; hit rate 0.21% among 360,000; active = well fitted falling curve with a large enough effect; inconclusive = small, poorly fitted or top-dose-only effect; inactive = no such curve, though single readings can be large or run the other way; note: % is set by controls: 0 for no effect and ±100 for the full control effect; nearly all actives have a fitted effect of over 50% in size
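Fission yeast strain RE007, carrying one chromosomally integrated HIV-1 vpr copy, was seeded at OD 0.01 in PMG+AL medium with 23 nL pinned compound. After 24 h at 30 °C and 99% humidity, viability was read by BacTiter-Glo luminescence.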
SARS PLpro yeast: inhibitors of SARS-CoV papain-like protease in yeast; S. cerevisiae expressing SARS-CoV PLpro, growth rescue; Potency, µM (highest dose often 32.9 µM), for inactives: at the top dose activity, positive = growth rescue, usual class: activators; hit rate 0.19% among 330,000; AID 485353; calls by dose curve; note: 0% is about no effect; nearly all actives have a fitted effect of over 55% in size
Active calls of the source: *; ? = inconclusive; nt = no result given; [ ] = dose if it differs, or a comment. Unless noted, calls come from the whole dose curve; as a rule, active = well fitted curve in the direction sought with a large enough effect; inconclusive = small, poorly fitted or top-dose-only effect, or another doubt; inactive = no such curve, though single readings can be large; an effect the other way counts as inactive or inconclusive. Potency is the fitted concentration of half-maximal effect.

SMILES	NS1 function inh	LmPK inhibitor	Sm TGR inh	TbPYK inhibitor	RE007 growth inh	SARS PLpro yeast
Cc1ccc(CN(C)C(=O)c2ccc(S(=O)(=O)N3CCCCCC3)cc2)o1	nt	nt	50µM*	-28%	7%	-10%
O=C(O)/C=C/C(=O)Nc1ccccc1C(=O)OCC(=O)c1ccc2c(c1)OCCO2	nt	-22%	48%	-6%	16%	-2%
CC1=NN(c2ccc(C(=O)O)cc2)C(=O)/C1=C\c1ccc(OC(=O)c2cccs2)cc1	nt	-12%	-8%	?	-9%	6%
CC(C)Oc1ccc(CNC(=O)CCn2c(=O)c3cccn3c3ccc(F)cc32)cc1	nt	nt	-1%	4%	nt	nt
CCCCC(=O)NN(C)c1nc(-c2ccccc2)nnc1C(F)(F)F	4%	-2%	2%	-13%	11%	12%
O=C(O)C1=C[C@@H](c2ccccc2)C[C@@H](OCCCCO)O1	nt	nt	nt	1%	11%	nt
CCOc1ccc(N2C(=O)CC(N3CCC(NC(=O)Nc4ccccc4)CC3)C2=O)cc1 (stereo unspecified)	-52%	4%	-10%	-11%	22µM*	0%
O=C(Nc1nncs1)c1cccc(S(=O)(=O)N2CCc3ccccc32)c1	-2%	2%	2%	-25%	-12%	0%
Cc1cccc(Cc2c(C)nc3nc(SCC(=O)NC4CCCCC4)nn3c2C)c1	nt	nt	3%	3%	nt	nt
COc1ccc(C2C=C(c3cccs3)Nc3nc(CCCO)nn32)cc1 (stereo unspecified)	1%	-3%	40µM*	nt	nt	-3%
Cc1ccc(CN2CCNC(=O)C2CC(=O)N(C)C2CCCCC2)o1 (stereo unspecified)	2%	-2%	?	-25%	2%	0%
Cn1cccc1C(=O)N1CCC2(CC1)CN(C(=O)Nc1cccc(C#N)c1)C2	nt	nt	nt	0%	nt	nt
CC[C@]1(c2ccccc2)C(=O)N(C(=O)OC)N1C(=O)OC	0%	-3%	2.2µM*	8%	3%	1%
O=C(c1ccccc1)c1ccc(C(=O)N2CCOCC2)cc1	-5%	-6%	0%	-1%	4%	1%
COc1ccc(S(=O)(=O)Cc2ccc(C(=O)N3CCCC3)o2)cc1	1%	-4%	45µM*	-6%	-7%	2%
COc1ccc(N2C(=O)CC(NCC#N)C2=O)cc1 (stereo unspecified)	-1%	3%	14µM*	-8%	?	-18%
Cc1ccc(-c2nc(N3CCCC(C)C3)c3ccccc3n2)cc1 (stereo unspecified)	nt	nt	-3%	1%	nt	nt
CCCCn1c(-c2csc(CC)c2)n[nH]c1=S	-94%	?	-2%	4µM*	-4%	-12%
Cc1ccc(C(=O)O/N=C(\N)c2nonc2N)cc1	-6%	4µM*	-4%	?	?	-12%
C#CCOCCOCCOCCNc1nc(N2CCN(C(=O)CCCCCCCCCCNC(=O)[C@H](CCCCN)n3cc(CCO)nn3)CC2)nc(N2CCN(C(=O)CCCCCCCCCCNC(=O)[C@@H]([C@H](C)O)n3cc(C)nn3)CC2)n1	nt	nt	18µM*	1%	-13%	-8%
CCN1/C(=C2\C(=O)N(C)C(=S)N2C)C=Cc2ccccc21	-11%	?	0%	?	-24%	-30%
CN(C)c1ccc(C(CC(=O)O)NC(=O)c2ccc(Cl)cc2)cc1 (stereo unspecified)	-6%	2%	32µM*	-5%	-8%	17%
Cc1ccc(OCC(=O)Sc2ccc(C)cc2)cc1	4%	-1%	18µM*	2%	-18%	3%
S=c1[nH]nc(-c2ccccc2Cl)n1/N=C/C=C/c1ccco1	?	-4%	20µM*	?	2%	1%
O=[N+]([O-])c1ccc(/C=N/NS(=O)(=O)c2ccc(Cl)cc2)o1	-48%	0%	13µM*	-4%	?	-65%
CCC(=O)Nc1cc(OC)c(NC(=O)c2ccccc2)cc1OC	-3%	2%	-5%	-7%	18%	-6%

Bioassay records as filed in PubChem BioAssay.
